# Inconclusive results are not listed. Active and inactive are the calls of the source. Calls follow the shape of the dose curve; as a rule, active = well fitted activation curve with a large enough effect; inconclusive = small, poorly fitted or top-dose-only effect; inactive = flat fitted curve, though single readings scatter. Where a SMILES comes first, the peptide text is derived from it. The star is where a group is joined. AFC = O=c1cc(C(F)(F)F)c2ccc(N*)cc2o1
# Assay: Primary redox qHTS assay for identification of artifact compounds. (AID 1845223);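 also: 0% = DMSO and 100% = reference compound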
# Settings: Amplex Red/HRP redox cycling with DTT, fluorescence; series mostly up to 53.8 µM; redox activity (% of DA3003): at the top concentration
# In short: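 Redox-cycling detection via DTT (250 uM final) oxidation coupled to Amplex Red (25 uM)/HRP (250 mU/mL) in HBSS. 15 min preincubation plus 30 min after DTT, room temperature. Ex/Em 525/598 nm; 4-parameter Hill fit against DMSO and 10 uM DA3003.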
Compound,redox activity (% of DA3003),Potency
NC(=O)c1cccc(-c2cc(O)cc(OC(=O)NC3CCCCC3)c2)c1,8.8% [at 25.6 µM] (inactive),
COC(=O)[C@H](CC1C=NC=N1)NCC12CC3CC(CC(C3)C1)C2 (stereo not given in full),-1.47% (inactive),
CC(C)C1=CCC(C)(O)C(OC2OC(CO)C(O)C(O)C2O)C1 (stereo not given),11.6% (inactive),
COc1cc(/C=C/C(=O)OC2CC(OC(C)=O)C(OC(C)=O)C3C2CCC2C(=O)OC(c4ccoc4)CC23C)ccc1O[C@@H]1O[C@H](CO)[C@@H](O)[C@H](O)[C@H]1O (stereo not given in full),0.88% [at 25.6 µM] (inactive),
C=C1CCC2C(C)(C)C(O)CCC2(C)C1CCC(C)CCOC(=O)CCC(=O)O (stereo not given),5.34% [at 25.6 µM] (inactive),
O=C(CCO[C@@H]1O[C@H](CO)[C@@H](O)[C@H](O)[C@H]1O)c1ccc(O)cc1,-0.131% (inactive),
COc1cc(C2OCC3C(c4ccc(OC5OC(CO)C(O)C(O)C5O)c(OC)c4)OCC23)ccc1O (stereo not given),-0.501% [at 25.6 µM] (inactive),
C=C1CC[C@H]2[C@@H](/C=C(\C)C(=O)[C@@]3(OC(C)=O)C[C@H](C)[C@H](OC(C)=O)[C@@H]3[C@H]1OC(C)=O)C2(C)C,-3.67% [at 25.6 µM] (inactive),
CC(C)(O)/C=C1/C(=O)C(C)(C)C(=O)C(C)(C)C1(O)O[C@@H]1O[C@H](COC(=O)c2cc(O)c(O)c(O)c2)[C@@H](O)[C@H](O)[C@H]1O (stereo not given in full),-3.66% [at 25.6 µM] (inactive),
C=C1C(=O)OC2/C=C(\C)CC/C=C(\C(=O)O)CC/C=C(\C)CCC12 (stereo not given),-0.589% (inactive),
CC1CCC2(C(=O)OC3OC(COC4OC(CO)C(O)C(O)C4O)C(O)C(O)C3O)CCC3(C)C(=CCC4C5(C)CCC(O)C(C)(C(=O)O)C5CCC43C)C2C1(C)O (stereo not given),2.59% [at 11.5 µM] (inactive),
CO[C@@H]1COCC[C@@H]1N[C@@H]1CC[C@@](C(=O)N2CCc3ncc(C(F)(F)F)cc3C2)(C(C)C)C1,-1.83% [at 25.6 µM] (inactive),
CC[C@H]1OC(=O)C[C@@H](O)[C@H](C)[C@@H](O[C@@H]2O[C@H](C)[C@@H](O)[C@H](N(C)C)[C@H]2O)[C@@H](CCN2C[C@H](C)C[C@H](C)C2)C[C@@H](C)C(=O)/C=C/C(C)=C/[C@@H]1CO[C@@H]1O[C@H](C)[C@@H](O)[C@@H](OC)[C@H]1OC,6.03% (inactive),
CC(C)(C)c1cc(CN2CCN(CC(O)c3ccc(Cl)cc3)CC2)cc(C(C)(C)C)c1O (stereo not given),-1.33% (inactive),
COCC(=O)N1CCc2cc(-c3csc(NC(=O)c4cc(OC)cc(OC)c4)n3)ccc21,-1.1% (inactive),
CC1(C)CC2C3=CCC4C5(C)CCC(OC6OC(C(=O)O)C(O)C(O)C6OC6OC(CO)C(O)C(O)C6OC6OC(CO)C(O)C(O)C6O)C(C)(CO)C5CCC4(C)C3(C)CCC2(C)C(OC2OCC(O)C(OC3OC(CO)C(O)C(O)C3O)C2O)C1O (stereo not given),10.1% [at 11.5 µM] (inactive),
Cc1onc(-c2ccccc2)c1C(=O)N[C@@H]1C(=O)N2[C@@H]1SC(C)(C)[C@@H]2C(=O)O,,inactive
Cc1cccc(-c2[nH]c(CNc3ccccc3F)nc2-c2ccc3ncnn3c2)n1,8.88% (inactive),
O=C(O)c1n[nH]c2c1C[C@H]1C[C@@H]21,-3.77% (inactive),
COC1CC(=O)C23C(=O)NC(CC(C)C)C2C(C)C(C)=CC3/C=C(\C)CCC1O (stereo not given),3.39% [at 25.6 µM] (inactive),

Compound,redox activity (% of DA3003),Potency
CC1=CC(=O)C2C(C)(C)CCCC2(C)C12CCC1(COC(=O)C1)O2 (stereo not given),-11.2% (inactive),
Cc1c(CN(C)C(=O)/C=C/c2cnc3c(c2)CCC(=O)N3)oc2ccccc12,-1.28% (inactive),
O=C1NC(Cc2ccc(O)cc2)C(=O)N2CCCC12 (stereo not given),-5.29% (inactive),
OC1COC(OCC2OC(OCCc3ccccc3)C(O)C(O)C2O)C(O)C1O (stereo not given),-0.075% [at 25.6 µM] (inactive),
CC(=O)N[C@@H](CC(C)C)C(=O)N[C@@H](CCC(=O)O)C(=O)N[C@@H](CCC(=O)O)C(=O)N[C@@H](CC(=O)O)C(=O)Nc1ccc2c(C(F)(F)F)cc(=O)oc2c1 (Ac-LEED-{AFC}),0.185% (inactive),
C=CC(C)(C)C1(CC2NC(=O)C3CCCN3C2=O)C(=O)Nc2cc3c(cc21)C=CC(C)(C)O3 (stereo not given),5.54% [at 25.6 µM] (inactive),
CCC(=O)N[C@@H]1Cc2ccccc2[C@H](c2ccccc2)C1,8.67% (inactive),
CC(C)(O)CNc1nc(Nc2ccnc(C(F)(F)F)c2)nc(-c2cccc(C(F)(F)F)n2)n1,4.9% [at 25.6 µM] (inactive),
NC(=O)[C@H]1CCCCc2c1[nH]c1ccc(Cl)cc21,-2.97% [at 25.6 µM] (inactive),
C=CC1(C)C=C2C(=O)CC3C(C)(C)CCCC3(C(=O)O)C2(O)CC1 (stereo not given),19.1% (inactive),
CC1(CO)CC2C(O)C(=O)C3(CO)CC3(C)C2C1 (stereo not given),-13.1% (inactive),
CCC[C@@H]1C[C@@H](C(=O)N[C@@H]([C@H]2O[C@H](SC)[C@H](OP(=O)(O)O)[C@@H](O)[C@H]2O)[C@H](C)Cl)N(C)C1,-6.06% [at 25.6 µM] (inactive),
CNC(=O)O[C@H]1COc2ccc(N3CCN(C4COC4)CC3)cc2[C@@H]1NC(=O)c1ccc(F)cc1,8.14% (inactive),
CCC(CCO[C@@H]1O[C@H](CO[C@H]2OC[C@](O)(CO)[C@H]2O)[C@@H](O)[C@H](O)[C@H]1O)C(C)(C)O (stereo not given in full),-15.5% [at 25.6 µM] (inactive),
C/C=C(\C)C(=O)O[C@@H]1CC2[C@@H](CC=C3C[C@@H](O[C@H]4C[C@H](OC)[C@H](O[C@H]5C[C@H](OC)[C@H](O[C@H]6C[C@H](OC)[C@H](O[C@H]7C[C@@H](OC)[C@H](O[C@@H]8O[C@H](CO)[C@@H](O)[C@H](O)[C@H]8O)[C@@H](C)O7)[C@@H](C)O6)[C@@H](C)O5)[C@@H](C)O4)CC[C@@]32C)[C@@]2(O)CC[C@H](C(C)=O)[C@@]12C (stereo not given in full),-9.41% [at 11.5 µM] (inactive),
O=C(/C=C/c1ccccc1)OCC1=CC[C@@H]2C(C(=O)O)=CO[C@@H](O[C@@H]3O[C@H](CO)[C@@H](O)[C@H](O)[C@H]3O)[C@H]12,-2.21% [at 25.6 µM] (inactive),
COC1C=C([C@@H]2CC=C3[C@@]4(C)C(CC[C@]32C)[C@@]2(C)C=CC(=O)C(C)(C)C2C[C@H]4OC(C)=O)C(=O)O1 (stereo not given in full),7.14% [at 25.6 µM] (inactive),
O=C(c1ccc(C#Cc2cccc(F)c2)cn1)N1CC2CC2C1 (stereo not given),5.37% (inactive),
C[C@@H]1CC[C@]2(C)C(C[C@@H](O)[C@H](O)[C@]23CO3)[C@@]1(C)CCc1ccoc1 (stereo not given in full),-1.74% (inactive),
COC1CC(=O)CCC(C)OC(=O)CC1O (stereo not given),-17.5% (inactive),

# From PubChem BioAssay (NCATS)
